This note sets out measurements from article PMC5540273 (PLoS ONE, 2017).

SMILES strings stand for the structures.

Details in all cases: concentration: 1 μM,replicates: in singlicate; n = 1
In assay [1] the test system is STK36.
The subject of assay [2] is STK39.
The subject of assay [3] is SYK.
Assay [4] concerns SgK110.
Assay [5] deals with T1, TAK1.
T1 construct: gene MAP3K7

The subject of assay [6] is TAOK1.
Assay [7] has as its system TAOK2.
In assay [8] the test system is TAOK3.
In assay [9] the test system is TBK1.
Assay [10] has as its system TEC.
The subject of assay [11] is TESK1.
In assay [12] the test system is TGFBR1.
Assay [13] deals with TGFBR2.
For assay [14], the system named is TIE1.
Assay [15] relates to T2, TIE2.
T2 construct: gene TEK

The test system of assay [16] is TLK1.
In assay [17] the test system is TLK2.
The subject of assay [18] is TNIK.
The subject of assay [19] is TNK1.
The subject of assay [20] is TNK2.
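Note: KINOMEscan kinase panel screen.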

Regarding `NC(=O)c1ccc(-c2cc3ncnc(SCC(=O)O)c3s2)cc1`, the “%Inh” value in assay [1], in assay [2], in assay [3], in assay [4], in [5] and in assay [6] was 0% throughout. Besides, the “%Inh” value worked out at 0% in [7]; 0% in assay [8]; 8% in [9]; 0% in assay [10]; 6% in [11]; 0% in assay [12]. Besides, the “%Inh” value in assay [13] came to 40%; in assay [14] it was 0%; in assay [15] it was 13%; in [16], 5%; in assay [17] it was 0%; in [18], 33%. In addition, the “%Inh” value in [19] and in [20] was 0% throughout.
On to `COc1cccc(OC)c1C(=O)Nc1cccc(-c2nn3ccccc3c2-c2ccnc(Nc3cccc(F)c3)n2)c1` [GSK361065], for which the “%Inh” value stood at 92% in assay [1]; 11% in assay [2]; 3% in assay [3]; 16% in assay [4]; 16% in [5]; 62% in [6]. Also, the “%Inh” value amounted to 15% in assay [7]; 60% in assay [8]; 61% in assay [9]; 26% in assay [10]; 1% in assay [11]; 0% in assay [12]. The “%Inh” value in assay [13] is reported as 17%; in assay [14], 19%; in assay [15] it was 12%; in assay [16], 19%; in assay [17], 0%; in assay [18], 6%. Moreover, the entries for the “%Inh” value in [19] and in assay [20] were 31% and 29%, respectively.
Take `Cn1ccc2ncnc(Oc3ccc(NC(=O)Nc4cncc(C(F)(F)F)c4)c(Cl)c3)c21`: the “%Inh” value in assay [1] is reported as 0%; in assay [2] it was 0%; in assay [3], 0%; in [4] it was 9%; in assay [5], 11%; in [6] it was 0%. Moreover, the “%Inh” value in assay [7], in [8], in [9], in [10], in assay [11] and in [12] was 0% in each case. Moreover, the “%Inh” value in [13] is on record as 0%; in assay [14] it was 80%; in assay [15], 92.8%; in [16] it was 5%; in assay [17], 0%; in assay [18], 0%. Moreover, the “%Inh” value in [19] and in assay [20] was 0% each time.
Consider `COc1cccc(CNC(=O)NC2CCN(c3ccnc(Nc4cc(OC)c(OC)c(OC)c4)n3)C2)c1` (stereo not drawn) [GSK1379765], for which the “%Inh” value in assay [1] was determined as 0%; in assay [2], 10%; in assay [3], 9%; in assay [4], 0%; in assay [5], 0%; in assay [6] it was 0%. Also, the “%Inh” value came out at 0% in [7]; 0% in [8]; 36% in assay [9]; 13% in [10]; 40% in assay [11]; 24% in [12]. Also, the “%Inh” value in [13] was found to be 0%; in assay [14], 100%; in assay [15] it was 0%; in assay [16], 0%; in [17], 0%; in assay [18], 0%. Further, the “%Inh” value is 0% in [19] and 8% in assay [20].
Consider `O=C1NCCc2[nH]c(-c3ccncc3)cc21`, for which the “%Inh” value in assay [1] was determined as 6%; in assay [2] it was 23%; in [3], 11%; in assay [4], 0%; in assay [5], 23%; in assay [6] it was 96.9%. Further, the “%Inh” value was 16% in assay [7]; 41% in [8]; 20% in assay [9]; 0% in [10]; 6% in [11]; 33% in assay [12]. Also, the “%Inh” value in [13] amounted to 44%; in [14] it was 0%; in assay [15], 5%; in assay [16], 31%; in assay [17], 8%; in [18], 35%. Also, the “%Inh” value in assay [19] came to 15%; in assay [20], 0%.
As for `CN(c1cccc(CNc2nc(Nc3ccc4c(c3)CC(=O)N4)ncc2C(F)(F)F)c1)S(C)(=O)=O`, the “%Inh” value in assay [1] was 20%; in assay [2], 0%; in [3], 37%; in assay [4] it was 0%; in [5] it was 43%; in assay [6], 0%. Also, the “%Inh” value was found to be 16% in [7]; 0% in [8]; 70% in assay [9]; 0% in assay [10]; 0% in assay [11]; 0% in [12]. Also, the “%Inh” value stood at 0% in [13]; 75% in [14]; 42% in assay [15]; 16% in assay [16]; 3% in [17]; 75% in assay [18]. Besides, the “%Inh” value in assay [19] was determined as 57%; in assay [20] it was 67%.
Consider `Cc1ccc(CC(=O)N2CCc3cc(-c4cn(C)c5ncnc(N)c45)ccc32)cc1` [GSK2634758], for which the “%Inh” value in [1] stood at 3%; in assay [2] it was 1%; in assay [3], 33%; in assay [4] it was 0%; in [5], 17%; in assay [6] it was 0%. In addition, the “%Inh” value was 0% in assay [7]; 0% in [8]; 4% in [9]; 0% in [10]; 36% in assay [11]; 0% in assay [12]. For the same compound, the “%Inh” value turned out to be 0% in assay [13]; 89% in assay [14]; 48% in [15]; 0% in [16]; 0% in assay [17]; 1% in assay [18]. The “%Inh” value worked out at 0% in [19] and 42% in [20].
Take `O=C(Nc1n[nH]c2cc(-c3ccco3)ccc12)C1CC1` [SB-737447]: the “%Inh” value was 0% in assay [1]; 5% in assay [2]; 19% in assay [3]; 0% in [4]; 11% in assay [5]; 65% in assay [6]. Also, the “%Inh” value in assay [7] is listed as 5%; in [8], 12%; in [9] it was 25%; in assay [10], 2%; in assay [11], 0%; in [12] it was 6%. In addition, the “%Inh” value was determined as 0% in assay [13]; 17% in assay [14]; 3% in [15]; 20% in [16]; 0% in assay [17]; 65% in assay [18]. Besides, the “%Inh” value in assay [19] and in assay [20] was 0% throughout.
For `COc1ccc(Nc2nccc(N3CCC(NC(=O)c4cccc(C#N)c4)C3)n2)cc1` (stereo not drawn) [GSK1379730], the “%Inh” value turned out to be 0% in assay [1]; 0% in assay [2]; 19% in assay [3]; 0% in assay [4]; 0% in assay [5]; 0% in assay [6]. Besides, the “%Inh” value in [7] came to 0%; in [8] it was 0%; in [9] it was 0%; in assay [10], 0%; in [11] it was 46%; in assay [12], 0%. Besides, the “%Inh” value worked out at 0% in [13]; 16% in assay [14]; 5% in [15]; 0% in [16]; 0% in assay [17]; 0% in assay [18]. Besides, the “%Inh” value in assay [19] is recorded as 0%; in assay [20], 11%.
